Screening data as filed in PubChem BioAssay.
CHT inh – inhibitors of human choline transporter CHT | actives 0.86% (n = 310,000) | CHT-expressing cells, membrane potential dye, choline response; stronger effect = lower value | B-score at 10 µM;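 active means B-score over 3 SD under the library average, and starting fluorescence ratio not unusually high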;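 further: choline stimulus applied at its EC90 after an EC20 pre-addition; B-score computed on integrated fluorescence ratio after choline addition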
Target sequence (Q9GZV3 whole entry, looked up): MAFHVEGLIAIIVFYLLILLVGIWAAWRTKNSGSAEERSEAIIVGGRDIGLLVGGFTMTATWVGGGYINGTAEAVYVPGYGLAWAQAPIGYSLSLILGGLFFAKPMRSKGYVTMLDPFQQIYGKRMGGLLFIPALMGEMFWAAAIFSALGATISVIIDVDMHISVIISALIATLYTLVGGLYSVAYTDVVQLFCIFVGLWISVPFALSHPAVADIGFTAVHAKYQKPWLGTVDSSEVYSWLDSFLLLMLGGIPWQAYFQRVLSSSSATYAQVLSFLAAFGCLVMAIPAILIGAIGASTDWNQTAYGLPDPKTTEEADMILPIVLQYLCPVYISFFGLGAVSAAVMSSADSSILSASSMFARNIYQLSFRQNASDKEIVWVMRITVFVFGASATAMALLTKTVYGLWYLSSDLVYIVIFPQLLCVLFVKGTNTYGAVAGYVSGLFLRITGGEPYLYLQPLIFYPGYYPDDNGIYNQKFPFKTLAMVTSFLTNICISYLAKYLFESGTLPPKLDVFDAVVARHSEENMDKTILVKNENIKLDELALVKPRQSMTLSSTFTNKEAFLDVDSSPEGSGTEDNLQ
ANO1 activ – activates or potentiates the mouse TMEM16A chloride channel; Q8BHY3; AID 623877; HEK293 TMEM16A/YFP-H148Q/I152L, iodide quench fluorescence; stronger effect = lower value; actives 0.3% (n = 340,000); B-score at 10 µM;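 active means fluorescence-ratio B-score plate-corrected deviation score at least 3 library SD below zero, with starting fluorescence score within 5 deviations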;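 further: channel opened by trigger with iodide after compound preincubation; score built on the fluorescence ratio of max minus min over baseline; more negative score means more quench and so TMEM16A activation or potentiation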
TMEM16A inh – mouse TMEM16A channel inhibition, primary screen; HEK293 TMEM16A/YFP iodide influx fluorescence, ionomycin; actives 1.2% (n = 310,000); normalized B-score (activity score, 25-100; higher = stronger inhibition) at 10 µM; Q8BHY3;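 active means ratio plate-corrected score three or more library SD toward inhibition, starting fluorescence score within five deviations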;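 further: score derived from kinetic fluorescence span divided by baseline fluorescence per well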
CHT allo act – allosterically activates the human high affinity choline transporter | Q9GZV3 | CHT-expressing cells, membrane potential dye, choline EC20; stronger effect = higher value; LV-AA mutant CHT in HEK293 cells | B-score at 10 µM | actives 0.49% (n = 310,000);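 active means initial fluorescence not abnormally high and integrated response B-score, plate-corrected, over 3 SD above library mean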
* marks the source's active call; other numbers are inactive results; i = inactive; · = no result shown. The list is not random: actives were taken first. Their share in the collection is about 2.3%.

SMILES | CHT inh | ANO1 activ | TMEM16A inh | CHT allo act
Cc1ccc(S(=O)(=O)c2c(N)n(Cc3ccco3)c3nc4ccccc4nc23)cc1C | i | i | 25* | i
O=C(/C=C/c1ccccc1[N+](=O)[O-])N1CCc2ccccc2C1 | i | i | i | i
CCOc1cc(C)c(-c2onc(C(F)(F)F)c2-c2csc(C)n2)c(O)c1 | i | i | 100* | i
COCCN(C(=O)c1snc(C(N)=O)c1N)C(C(=O)NC1CCCCC1)c1ccc(N(C)C)cc1 (configuration not stated) | i | i | i | i
CC(=O)c1cccc(OCC(=O)N(C)CC(=O)NCc2ccco2)c1 | · | i | · | ·
Cc1cc(C)cc(NC(=O)COC(=O)CCn2c(C)csc2=O)c1 | · | i | · | ·
O=C(NCCOc1ccc(F)cc1)c1ccccc1SCc1ccccc1 | i | i | 25* | i
O=C1C(C=NCc2ccccn2)=C(O)c2ccccc21 | i | i | 25* | i
O=C(Nc1nc2ccccc2n1CCN1CCCC1)C1CCCCC1 | i | i | i | i
COc1ccc(Cl)cc1NC(=O)CN(C)C(=O)Cn1cnnn1 | · | i | · | ·
Cc1ccc(O)c(Nc2c3ccccc3nc3ccccc23)c1 | i | i | 25* | i
CCCNc1nc2c(c(=O)[nH]c(=O)n2C)n1Cc1cccc(Br)c1 | i | -5.84* | i | i
Cc1cc(C(C#N)c2ccc(Cl)cc2)c(Cl)cc1NC(=O)c1cc(I)cc(I)c1O (configuration not stated) | i | i | 100* | i
O=[N+]([O-])c1ccc(NC(=S)NCCc2ccc(Cl)cc2)cc1 | i | i | 100* | i
CCCc1nc(NCC2CCCO2)c2nnn(Cc3ccccc3)c2n1 (configuration not stated) | i | -4.92* | i | i
Nc1nc(Cl)cc(N2CCC(c3cc(-c4ccc(Cl)cc4)n[nH]3)CC2)n1 | i | i | 100* | i
Cc1cc(C)c(C#N)c(SCC(O)COc2ccc(Br)cc2)n1 (configuration not stated) | i | i | i | i
O=C(C[n+]1ccccc1)NNc1ccccc1 | i | i | i | i
Oc1ccccc1-c1nc(NCc2ccco2)c2ccccc2n1 | i | i | i | i
CCOC(=O)c1sc(NC(=O)c2cc(-c3ccccc3C)nc3ccccc23)c(C#N)c1C | i | i | 100* | i
Cc1sc2ccc3sccc3c2[n+]1C | i | i | i | 12*
O=C(COC(=O)c1cccc(O)c1)Nc1ccc(S(=O)(=O)N2CCOCC2)cc1 | · | i | · | ·
CCCCc1cc(=O)oc2cc(OCc3cc(OC)c(OC)c(OC)c3)c(Cl)cc12 | i | -4.92* | i | i
Cc1noc(C)c1NC(=O)N(C)C[C@@H]1Oc2ccc(NC(=O)CCC(F)(F)F)cc2CC(=O)N([C@@H](C)CO)C[C@@H]1C | · | i | · | ·
COc1cc2c(cc1OC)CN(C1CCC(C(C)(C)C)CC1)CC2 (configuration not stated) | · | i | · | ·
SMILES | CHT inh | ANO1 activ | TMEM16A inh | CHT allo act
COc1cc(Cl)c(C)cc1NC(=O)c1ccccc1-n1cnnn1 | · | i | · | ·
CCN(CC)CCN(C(=O)C1=COCCO1)c1nc2cc(C)cc(C)c2s1 | -6.02* | i | i | i
COc1ccc(S(=O)(=O)N2CCOCC2)cc1NC(=O)C1CC1 | · | i | · | ·
COc1ccc(-n2nnnc2SCC(=O)Nc2c(C)n[nH]c2C)cc1 | · | i | · | ·
CCOC(=O)Cc1nn(Cc2nc(-c3ccc(C)cc3)cs2)c(=O)c2ccccc12 | i | i | 25* | i
CCN(CCn1cccn1)C(=O)CCc1nnc(C2CCCCC2)o1 | i | i | i | i
Cn1cc[nH]c1=S | · | -12.6* | · | ·
O=c1c(Cl)c(Cl)cnn1Cc1nnc(-c2ccccc2Br)o1 | · | -13.3* | · | ·
O=C(CN1C(=O)c2cccc3cccc1c23)N1CCc2ccccc2C1 | i | i | i | i
O=C(CCCOc1ccc(Br)cc1)Nc1nnc(C2CC2)s1 | · | i | · | ·
